Some test systems named below: SR leukemia; OVCAR-8 ovarian; OVCAR-5 ovarian; OVCAR-4 ovarian; SK-OV-3 ovarian; IGROV1 ovarian; OVCAR-3 ovarian; HS 578T breast; NCI/ADR-RES ovarian; T-47D breast; BT-549 breast; MDA-MB-435 melanoma; SW-620 colon; MCF7 breast; HCT-116 colon; HCC-2998 colon; KM12 colon.
Holding throughout (assay): NCI-60 one-dose screen, 48 h (100 = growth as untreated, 0 = no growth, -100 = all killed)
What all share (details): 10 µM unless noted

Consider 9 compounds from PubChem BioAssay (NCI).

Structures are written as SMILES. Compounds without any hit were thinned out: in the full panel of roughly 83,000, 20% have a hit.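 For each line, cells grew in 96-well plates with the test compound present at a single concentration for 48 hours.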 Values without a mark were called inactive. Activity calls are given as the source filed them. The calls were made as follows: active = growth percent below 10; inactive = the rest.

For `CCCCOc1nc2ccccc2cc1/C=C/c1cc(/C=C/c2cc3ccccc3nc2OCCCC)n(-c2ccccc2)n1`, the growth in the test with SR leukemia is 98.7%; with OVCAR-8 ovarian, 95.9%; with OVCAR-5 ovarian it was 102%; in the test on OVCAR-4 ovarian it was 109%; in the test with SK-OV-3 ovarian it was 92.6%; in the test on IGROV1 ovarian it was 97.9%. For the same compound, the growth in the test with OVCAR-3 ovarian was 107%; in the test with HS 578T breast, 87.6%; in the test on NCI/ADR-RES ovarian, 106%; in the test on T-47D breast, 102%; in the test on BT-549 breast, 93.2%; in the test on MDA-MB-435 melanoma it was 108%. Also, the growth in the test on SW-620 colon was 101%; with MCF7 breast, 99.1%; with HCT-116 colon, 93.1%; with HCC-2998 colon, 119%; with KM12 colon it was 103%.

Regarding `CCN(CC)CCNC(=O)n1cc(-c2ccncc2)c(-c2cc(Cl)cc(OC)c2)n1`, the growth was 51% in the test with SR leukemia; 27.7% in the test on OVCAR-8 ovarian; 88.4% with OVCAR-5 ovarian; 70.4% with OVCAR-4 ovarian; 47.8% in the test with SK-OV-3 ovarian; 86% with IGROV1 ovarian. The growth was 94.3% with OVCAR-3 ovarian; 86% with NCI/ADR-RES ovarian; 87.3% in the test on T-47D breast; 95.6% in the test with BT-549 breast; 83.5% with MDA-MB-435 melanoma; 100% with SW-620 colon. Further, the growth in the test with MCF7 breast is 87.7%; in the test on HCT-116 colon, 85.5%; in the test with HCC-2998 colon, 113%; in the test with KM12 colon, 98.3%.

Take `O=C(CC(=O)c1cccc(Cl)c1)c1cccc(Cl)c1`: the growth with SR leukemia was 2.96% (active); in the test with OVCAR-8 ovarian, 21.9%; in the test with OVCAR-5 ovarian it was 46.8%; with OVCAR-4 ovarian, 42%; in the test on SK-OV-3 ovarian, 47.5%; with IGROV1 ovarian, 34.1%. Further, the growth with OVCAR-3 ovarian is 32%; with HS 578T breast it was 73.6%; in the test with NCI/ADR-RES ovarian it was 8.52% (active); with T-47D breast, 37.2%; in the test with BT-549 breast, 47.6%; with MDA-MB-435 melanoma, 47.9%. Besides, the growth in the test with SW-620 colon was 30.7%; in the test with MCF7 breast, 25.4%; in the test on HCT-116 colon it was 19.8%; in the test on HCC-2998 colon, 35%; in the test with KM12 colon, 41.9%.

Turning to `Fc1ccc(-c2cnc3nonc3n2)c(F)c1`, the growth in the test with SR leukemia was 74.5%; in the test with OVCAR-8 ovarian, 102%; with OVCAR-5 ovarian, 96.8%; with OVCAR-4 ovarian it was 93.3%; in the test on SK-OV-3 ovarian, 92.1%; in the test with IGROV1 ovarian, 108%. Moreover, the growth is 81.5% with OVCAR-3 ovarian; 98.1% with HS 578T breast; 104% with NCI/ADR-RES ovarian; 80.8% in the test on T-47D breast; 91.6% in the test on BT-549 breast; 84.4% in the test on MDA-MB-435 melanoma. For the same compound, the growth in the test on SW-620 colon is 97%; in the test with HCT-116 colon, 96.9%; with HCC-2998 colon, 93.5%; in the test on KM12 colon, 82.9%.

As for `Cn1cnc([N+](=O)[O-])c1S(=O)(=O)Oc1cccc2ccccc12`, the growth in the test on SR leukemia was 17.5%; in the test with OVCAR-8 ovarian, 73.3%; in the test with OVCAR-5 ovarian, 82.3%; in the test with OVCAR-4 ovarian it was 81.3%; in the test on SK-OV-3 ovarian it was 95.8%; in the test with IGROV1 ovarian, 36.9%. Moreover, the growth in the test with OVCAR-3 ovarian was -73% (active); with HS 578T breast it was 99.7%; in the test on NCI/ADR-RES ovarian, 57.6%; in the test on T-47D breast it was -30.9% (active); in the test with BT-549 breast, 99.9%; with MDA-MB-435 melanoma, 67.9%. Also, the growth is 7.26% (active) with SW-620 colon, 17.8% in the test with HCT-116 colon, 88.7% in the test on HCC-2998 colon and 88.9% in the test with KM12 colon.

In the case of `CC(NC(=O)c1ccccc1)C(=O)Nc1ccccc1` (centres undefined), the growth with SR leukemia was 89.9%; in the test on OVCAR-8 ovarian, 103%; in the test on OVCAR-5 ovarian, 107%; in the test with OVCAR-4 ovarian, 114%; in the test with SK-OV-3 ovarian, 113%; in the test with IGROV1 ovarian it was 128%. The growth was 135% in the test on OVCAR-3 ovarian; 114% in the test with HS 578T breast; 108% with NCI/ADR-RES ovarian; 104% in the test on BT-549 breast; 112% in the test on MDA-MB-435 melanoma; 108% in the test on SW-620 colon. Also, the growth is 97.9% in the test with MCF7 breast, 97.2% with HCT-116 colon, 99.4% in the test with HCC-2998 colon and 108% in the test on KM12 colon.

Regarding `CC(C)c1ccc(-c2cnc3nonc3n2)cc1`, the growth in the test with SR leukemia was 6.91% (active); with OVCAR-8 ovarian, 36.6%; with OVCAR-5 ovarian it was 37.6%; in the test with OVCAR-4 ovarian, 59.5%; in the test with SK-OV-3 ovarian, 82.4%; in the test on IGROV1 ovarian it was 54.4%. The growth was 15.6% with OVCAR-3 ovarian; 77.6% in the test on HS 578T breast; 19.9% in the test on NCI/ADR-RES ovarian; 42.5% in the test with T-47D breast; 7.62% (active) in the test with BT-549 breast; 23.7% in the test on MDA-MB-435 melanoma. The growth in the test on SW-620 colon was 29.8%; in the test with MCF7 breast, 11.5%; with HCT-116 colon it was 10.2%; in the test with HCC-2998 colon, 61.1%; in the test with KM12 colon, 31.2%.

`O=S(=O)(Cc1ccc(Cl)cc1Cl)c1ccc(Cl)cc1`: the growth in the test with SR leukemia is 24.3%; with OVCAR-8 ovarian, 31.9%; with OVCAR-5 ovarian, 53.9%; with OVCAR-4 ovarian, 69.5%; in the test on SK-OV-3 ovarian, 9.24% (active); with IGROV1 ovarian, 36.1%. Also, the growth in the test with OVCAR-3 ovarian is 1.54% (active); in the test with HS 578T breast, 63.3%; in the test on NCI/ADR-RES ovarian, -8.57% (active); with T-47D breast it was 47.5%; in the test with BT-549 breast, 62.7%; with MDA-MB-435 melanoma, -33.1% (active). Also, the growth was 37.5% with SW-620 colon; 22.1% in the test on MCF7 breast; 26.9% in the test on HCT-116 colon; 31.7% with HCC-2998 colon; 33.6% in the test on KM12 colon.

Take `CCN1C(=O)N(CC)C2C1NN=c1s/c(=C\c3ccco3)c(=O)n12` (centres undefined): the growth in the test with SR leukemia was 17%; in the test on OVCAR-8 ovarian, 27.8%; with OVCAR-5 ovarian it was 36.7%; in the test with OVCAR-4 ovarian it was 63.3%; with SK-OV-3 ovarian, 31.6%; with IGROV1 ovarian, 36.9%. Also, the growth in the test on OVCAR-3 ovarian was -12% (active); in the test with HS 578T breast, 29.6%; with NCI/ADR-RES ovarian it was 9.31% (active); in the test with T-47D breast it was 27.8%; in the test with BT-549 breast it was 53.9%; in the test on MDA-MB-435 melanoma, -56.9% (active). Besides, the growth in the test on SW-620 colon was 20.2%; with MCF7 breast, 12.1%; in the test on HCT-116 colon, 23.5%; in the test with HCC-2998 colon, 23%; in the test with KM12 colon it was 15.9%.
